From PubChem BioAssay (NCATS) come the findings set out here.

The target of test [1] is Lysosomal acid glucosylceramidase (Homo sapiens) (UniProt P04062). The test is described as follows: Glucocerebrosidase-p2 (AID 348; in the data active = potency below about 10 µM; also: potency is read from the fitted curve at half-maximal effect). The settings on record: purified GBA, blue fluorogenic substrate, 40 min. The procedure, abridged: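 Compounds titrated from 0.6 nM upwards against 0.2 nM enzyme in pH 5.9 citric acid/KH2PO4, taurocholate, tween-20; blue fluorogenic substrate 80 uM, 40 min room temperature, stopped and read Ex 365/Em 440 for AC50.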

Test [2] in a line: AP1 Signaling Pathway (AID 357; active = well fitted curve in either direction with a large enough effect, not every such curve was filed as active;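 also: ME-180 reporter cells stimulated with EGF at its EC50 level; % is scaled to controls: 0 for no effect and ±100 for the full control effect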). The following applies: ME-180 AP-1-bla reporter, EGF-induced, beta-lactamase ratio, 5 h; at 7.69 µM (top of the series) unless noted. Summed up:
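Read-out was the 460nm/530nm emission ratio (excitation 405nm) after CCF4 loading for 2.5 hours at room temperature. Cells carried an AP-1-driven beta-lactamase reporter, were stimulated with EC50 EGF plus compound for 5 hours, and AC50 values came from titrations.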

Test [3] addresses Cytochrome P450 1A2 (Homo sapiens) (UniProt P05177). The test is described as follows: p450-cyp1a2 (AID 410; calls by dose curve; also: potency is read from the fitted curve at half-maximal effect). The following applies: recombinant CYP1A2, luciferin-ME demethylation, luminescence; series mostly up to 57 µM. The procedure, abridged:
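Inhibition was calculated relative to 57 uM furafylline (full inhibition). The reaction used human CYP1A2 at 20nM with Luciferin-ME at its Km, 100uM, driven by an NADPH-regenerating system for 60 min at room temperature.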

Test [4] in a line: NFAT Signaling Pathway (AID 444; active = well fitted curve in either direction with a large enough effect, not every such curve was filed as active;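 also: carbachol stimulus at about its EC50 of 1 µM final; % is scaled to controls: 0 for no effect and ±100 for the full control effect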). The settings on record: Jurkat NFAT-bla M1, carbachol, beta-lactamase ratio, 5 h; at 7.69 µM (top of the series) unless noted. The procedure, abridged:
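Jurkat cells carrying an NFAT-driven β-lactamase reporter and co-transfected muscarinic M1 receptor were treated with compound plus carbachol (1 uM final, an EC50 level) for 5 h at 37 °C. CCF4 loading followed for 1 h at RT; 460/530 nm ratio gave %activity.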

Test [5] in a line: Stat Signaling Pathway (AID 446; active = well fitted curve in either direction with a large enough effect, not every such curve was filed as active;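 also: ME-180 cervical cancer cells given 40 pM IL-6 alongside compound; SIE-controlled beta-lactamase reporter measured as 460/530 nm FRET emission ratio; % is scaled to controls: 0 for no effect and ±100 for the full control effect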). The following applies: ME-180 SIE beta-lactamase reporter, IL-6 stimulated, 5 h; at 7.69 µM (top of the series) unless noted. Summed up: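 ME-180 cells carrying a SIE-driven beta-lactamase reporter are stimulated with 40 pM IL-6 for 5 h at 37C in the presence of compound. The 460/530 nm FRET substrate ratio is read after 2.5 h at RT. Data are normalised to 300 pM IL-6 and to 125 nM JAK inhibitor controls.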

The target in test [6] is Glucocorticoid receptor (Homo sapiens) (UniProt P04150). The test is described as follows: GR-GFP Redistribution (AID 450;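 active = compounds whose dose series gives a full or clear partial fitted curve of increased nuclear translocation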; also: potency is read from the fitted curve at half-maximal effect). The settings on record: U2OS GR-GFP nuclear translocation, laser cytometry, 2 h.
Test [7] has the same target. In words: GR-EFC Redistribution (AID 451; calls by dose curve; also: potency is read from the fitted curve at half-maximal effect). The settings on record: CHO-K1 GR-EFC translocation, beta-gal luminescence, 2 h. The procedure, abridged:
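CHO-K1 cells stably expressing nuclear-localized β-gal enzyme acceptor and GR fused C-terminally to the enzyme donor fragment; ligand-driven nuclear translocation restores β-gal by complementation. Compounds titrated up to 46 uM final, 2 h at 37 °C; luminescence read.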

Test [8] has as its target Mitogen-activated protein kinase 10 (Mus musculus) (UniProt Q61831). In words: JNK3 AlphaScreen Assay (AID 530; active = well fitted curve in either direction with a large enough effect, not every such curve was filed as active;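 also: kinase came from lysate of stimulated human HepG2 cells; signal reports phosphorylation of biotinylated GST-cJun 1-79 at Ser73 with 10 µM ATP; % is scaled to controls: 0 for no effect and ±100 for the full control effect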). The settings on record: JNK3 lysate, c-Jun phosphorylation; series mostly up to 57.1 µM. Summed up:
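JNK3 came from HepG2 lysates pre-activated with IL-1beta and TNF-alpha and phosphorylated biotinylated GST-cJun (1-79) at 10 uM ATP, pH 7.6, room temperature. Compounds were titrated. AlphaScreen signal used anti-phospho-cJun (Ser73) antibody.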
Background: Alpha assays give light when donor and acceptor beads are brought close together.

In test [9] the target is 3',5'-cyclic-AMP phosphodiesterase 4B (Homo sapiens) (UniProt Q07343). In words: qHTS Assay for Inhibitors of PDE-IV (AID 607; active = well fitted activation curve with a large enough effect in the main read-out, with a control signal flat, not every such curve was filed as active; also: % of control where 0% means no effect). The following applies: HEK293 ACTOne CNG channel cells, membrane potential fluorescence; series mostly up to 22.9 µM. The procedure, abridged: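 HEK293 ACTOne cells with CNG channel (1000/well), endogenous PDE4; membrane potential dye, compounds up to 22.9 uM final. Fluorescence Ex 535/Em 590; RO 20-1724 (100 uM final) as reference.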
(In general: In qHTS, concentration-response curves come from the screen itself.)

In test [10] the target is Cytochrome P450 2C9 (Homo sapiens) (UniProt P11712). In words: qHTS Assay for Inhibitors and Substrates of Cytochrome P450 2C9 (AID 883). Also: % is scaled to controls: 0 for no effect and ±100 for the full control effect; nearly all actives have a fitted effect of over 60% in size. The following applies: recombinant CYP2C9, luciferin-H luminescence, 60 min; series mostly up to 57.1 µM. The procedure, abridged: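 Human CYP2C9 (10nM) hydroxylated Luciferin-H (100uM, at its KM) to luciferin in 25mM KPO4. Compound was preincubated 10 min at 37C, then NADPH regeneration started a 60 min reaction at 37C. Luminescence was read after detection reagent, normalized to 57uM sulphaphenazole.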

Test [11] concerns the target Cytochrome P450 3A4 (Homo sapiens) (UniProt P08684). The test is described as follows: qHTS Assay for Activators of Cytochrome P450 3A4 (AID 885). Also: nearly all actives have a fitted effect of over 65% in size. The following applies: recombinant CYP3A4, Luciferin-PPXE luminescence, 60 min; series mostly up to 57.1 µM. The procedure, abridged: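 Human CYP3A4 (20 nM) with Luciferin-PPXE at 25 uM (its KM) in 200 mM KPO4; 10 min compound preincubation, then NADPH regeneration and 60 min reaction at RT. Luciferin read by luminescence; normalized to 57 uM ketoconazole full inhibition.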

Test [12] deals with Dual specificity protein kinase CLK4 (Homo sapiens) (UniProt Q9HAZ1). The test is described as follows: qHTS Assay for Inhibitors of CDC-like Kinase 4 (Kinase-Glo Assay) (AID 1770). Also: nearly all actives have a fitted effect of over 65% in size. Also: potency is read from the fitted curve at half-maximal effect. The following applies: recombinant Clk4, Kinase-Glo ATP depletion luminescence; series mostly up to 66.7 µM. The procedure, abridged:
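Recombinant human Clk4 (25 nM) phosphorylated RS repeat peptide (100 uM) with 1 uM ATP in Tris pH 7.5/MgCl2/EGTA/DTT/Triton buffer for 4.5 h at room temperature. Residual ATP was quantified by Kinase-Glo luciferase luminescence.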

Test [13] has the same target. In words: qHTS Assay for Inhibitors of CDC-like Kinase 4 (ADP-Glo Assay) (AID 1771). Also: nearly all actives have a fitted effect of over 70% in size. Also: potency is read from the fitted curve at half-maximal effect. The settings on record: recombinant CLK4, ADP-Glo luminescence; series mostly up to 80 µM. The procedure, abridged: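 Kinase reaction: Clk4 at 25 nM, RS repeat peptide substrate at 100 uM, ATP at 1 uM, 1 hr, room temperature. Product ADP detected as luciferase signal via ADP-Glo.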

Test [14] has the same target. The test is described as follows: qHTS Assay for Inhibitors of CDC-like Kinase 4 (ADP-FP Assay) (AID 1795). Also: nearly all actives have a fitted effect of over 60% in size. Also: potency is read from the fitted curve at half-maximal effect. The following applies: Transcreener ADP fluorescence polarization; series mostly up to 50 µM. Summed up:
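Recombinant human Clk4 (6.25 nM) phosphorylated RS repeat peptide (100 uM) with 1 uM ATP in Tris pH 7.5/MgCl2/EGTA/DTT/Triton buffer for one hour. ADP was quantified by Transcreener competitive fluorescence polarization against an ADP calibration curve.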

For test [15], the target named is Ubiquitin carboxyl-terminal hydrolase 1 (Homo sapiens) (UniProt O94782). In words: Inhibitors of USP1/UAF1: Pilot qHTS (AID 504865).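 Also: rhodamine fluorescence freed from ubiquitin-rhodamine substrate followed over time; top concentration of the series differs between compounds; % is scaled to controls: 0 for no effect and ±100 for the full control effect; nearly all actives have a fitted effect of over 35% in size.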 The settings on record: purified USP1/UAF1, Ub-rhodamine cleavage fluorescence; series mostly up to 54.9 µM. Summed up: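 USP1/UAF1 complex (1nM) preincubated with compound 15 min at room temperature, then Ub-Rho substrate (150nM final) added. Fluorescence read kinetically at 480/540 nm, 6 reads every 60 seconds. Buffer: 50mM HEPES pH 7.8, 0.5mM EDTA, 0.1 mg/ml BSA, 1mM TCEP, 0.01% Tween-20.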

Test [16] is described as follows: Primary qHTS for small molecule stabilizers of the endoplasmic reticulum resident proteome: Secreted ER Calcium Modulated Protein (SERCaMP) assay (AID 1508630). Also: % is scaled to controls: 0 for no effect and ±100 for the full control effect. The settings on record: SH-SY5Y GLuc-SERCaMP (Gaussia luciferase released on ER calcium loss) secretion, thapsigargin, luminescence; series mostly up to 38.4 µM. The procedure, abridged:
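GLuc-SERCaMP-expressing SH-SY5Y cells, pretreated 16 h with compound, are challenged with thapsigargin to empty ER calcium stores; after 4 h, coelenterazine is added directly to the medium and luminescence is imaged.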

The target of test [17] is Cytochrome P450 3A4 (Homo sapiens) (UniProt P08684). In words: qHTS Assay for Inhibitors and Substrates of Cytochrome P450 3A4 (AID 884). Also: potency is read from the fitted curve at half-maximal effect; nearly all actives have a fitted effect of over 50% in size. The settings on record: recombinant CYP3A4, Luciferin-PPXE luminescence; series mostly up to 57.1 µM. Summed up:
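20 nM human CYP3A4 with 25 uM Luciferin-PPXE (at KM) in 200 mM KPO4, preincubated 10 min with compound; NADPH regeneration started a 60 min RT reaction. Luciferin detected by luminescence, normalized to 57 uM ketoconazole as full inhibition.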

Test [18] has as its target Cytochrome P450 2C19 (Homo sapiens) (UniProt P33261). The test is described as follows: qHTS Assay for Inhibitors and Substrates of Cytochrome P450 2C19 (AID 899). Also: potency is read from the fitted curve at half-maximal effect; nearly all actives have a fitted effect of over 60% in size. The settings on record: recombinant CYP2C19, luciferin-H EGE luminescence; series mostly up to 57.1 µM. The procedure, abridged: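 Human CYP2C19 (5nM) with Luciferin-H EGE at 10uM (its KM) in 50mM KPO4 was preincubated with compound for 10 min at 37C. NADPH regeneration started a 60 min 37C reaction. Luciferin was read by luminescence, normalized to 57uM ketoconazole.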

Each structure is given as a SMILES string. Unmarked numbers belong to inactive results. Inconclusive results are not listed. The source made the active and inactive calls. Unless noted, calls follow the shape of the dose curve; as a rule, active = well fitted curve in the direction sought with a large enough effect; inconclusive = small, poorly fitted or top-dose-only effect, or another doubt; inactive = no such curve, though single readings can be large; an effect the other way counts as inactive or inconclusive.

Chain of Glucocorticoid receptor (Homo sapiens) (P04150 whole entry, looked up): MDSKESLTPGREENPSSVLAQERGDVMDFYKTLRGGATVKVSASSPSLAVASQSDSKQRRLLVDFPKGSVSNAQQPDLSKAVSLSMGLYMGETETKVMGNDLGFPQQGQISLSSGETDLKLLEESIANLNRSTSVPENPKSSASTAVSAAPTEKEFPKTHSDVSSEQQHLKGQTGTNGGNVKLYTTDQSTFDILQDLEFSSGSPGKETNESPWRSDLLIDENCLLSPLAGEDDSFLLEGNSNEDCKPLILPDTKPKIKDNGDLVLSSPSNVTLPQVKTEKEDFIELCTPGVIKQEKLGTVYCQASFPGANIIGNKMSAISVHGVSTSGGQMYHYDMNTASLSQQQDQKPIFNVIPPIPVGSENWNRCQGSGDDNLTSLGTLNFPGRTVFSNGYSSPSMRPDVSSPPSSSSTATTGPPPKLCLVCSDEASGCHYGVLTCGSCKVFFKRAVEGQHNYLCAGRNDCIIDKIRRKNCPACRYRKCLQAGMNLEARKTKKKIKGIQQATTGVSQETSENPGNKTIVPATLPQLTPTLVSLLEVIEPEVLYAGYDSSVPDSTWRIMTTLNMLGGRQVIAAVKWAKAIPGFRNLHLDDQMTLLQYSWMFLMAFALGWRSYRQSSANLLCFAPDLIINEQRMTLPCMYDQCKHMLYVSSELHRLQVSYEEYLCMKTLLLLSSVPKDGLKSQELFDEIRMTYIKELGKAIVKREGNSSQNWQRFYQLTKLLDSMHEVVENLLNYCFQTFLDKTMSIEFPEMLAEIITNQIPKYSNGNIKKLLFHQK
Chain of Cytochrome P450 3A4 (Homo sapiens) (P08684 whole entry, looked up): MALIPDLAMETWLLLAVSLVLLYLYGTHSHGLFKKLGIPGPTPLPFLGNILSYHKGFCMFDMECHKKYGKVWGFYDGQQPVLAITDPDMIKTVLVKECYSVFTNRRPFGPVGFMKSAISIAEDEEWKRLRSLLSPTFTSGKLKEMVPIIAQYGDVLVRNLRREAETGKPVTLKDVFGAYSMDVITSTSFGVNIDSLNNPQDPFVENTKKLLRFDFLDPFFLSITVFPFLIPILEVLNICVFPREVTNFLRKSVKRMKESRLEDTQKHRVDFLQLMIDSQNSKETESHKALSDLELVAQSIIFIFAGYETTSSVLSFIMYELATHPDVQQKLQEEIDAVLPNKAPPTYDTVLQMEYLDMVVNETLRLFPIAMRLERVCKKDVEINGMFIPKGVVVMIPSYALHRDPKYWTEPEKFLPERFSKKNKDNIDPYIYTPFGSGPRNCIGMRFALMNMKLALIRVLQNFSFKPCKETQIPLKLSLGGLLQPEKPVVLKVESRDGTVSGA
Chain of Cytochrome P450 1A2 (Homo sapiens) (P05177 whole entry, looked up): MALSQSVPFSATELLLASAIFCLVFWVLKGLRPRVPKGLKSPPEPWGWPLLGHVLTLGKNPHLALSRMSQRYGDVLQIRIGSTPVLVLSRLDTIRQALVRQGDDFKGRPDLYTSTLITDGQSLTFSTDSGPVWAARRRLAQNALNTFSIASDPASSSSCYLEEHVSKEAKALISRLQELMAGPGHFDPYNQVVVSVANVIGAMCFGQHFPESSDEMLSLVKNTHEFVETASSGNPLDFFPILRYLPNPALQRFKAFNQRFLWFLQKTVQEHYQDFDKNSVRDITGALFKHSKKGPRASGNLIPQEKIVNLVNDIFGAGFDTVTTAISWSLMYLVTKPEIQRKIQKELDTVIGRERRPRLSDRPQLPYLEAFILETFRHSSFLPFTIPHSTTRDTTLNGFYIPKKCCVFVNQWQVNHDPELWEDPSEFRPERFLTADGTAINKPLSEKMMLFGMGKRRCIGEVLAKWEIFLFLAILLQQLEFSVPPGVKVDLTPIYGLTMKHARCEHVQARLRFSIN
Chain of Lysosomal acid glucosylceramidase (Homo sapiens) (P04062 whole entry, looked up): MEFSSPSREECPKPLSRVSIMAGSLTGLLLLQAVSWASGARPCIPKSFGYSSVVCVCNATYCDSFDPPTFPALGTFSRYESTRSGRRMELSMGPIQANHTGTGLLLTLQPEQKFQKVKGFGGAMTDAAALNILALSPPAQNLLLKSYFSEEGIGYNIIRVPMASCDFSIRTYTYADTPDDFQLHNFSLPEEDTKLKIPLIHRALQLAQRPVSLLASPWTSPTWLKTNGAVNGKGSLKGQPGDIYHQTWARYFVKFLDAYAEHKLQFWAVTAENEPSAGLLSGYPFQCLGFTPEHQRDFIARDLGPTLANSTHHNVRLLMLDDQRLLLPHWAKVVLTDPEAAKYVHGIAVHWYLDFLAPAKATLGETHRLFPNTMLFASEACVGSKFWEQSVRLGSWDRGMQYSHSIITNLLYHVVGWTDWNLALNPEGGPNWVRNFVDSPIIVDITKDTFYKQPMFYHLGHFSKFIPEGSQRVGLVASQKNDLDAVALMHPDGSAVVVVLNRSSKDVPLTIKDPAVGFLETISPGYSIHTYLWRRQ
Chain of Dual specificity protein kinase CLK4 (Homo sapiens) (Q9HAZ1 whole entry, looked up): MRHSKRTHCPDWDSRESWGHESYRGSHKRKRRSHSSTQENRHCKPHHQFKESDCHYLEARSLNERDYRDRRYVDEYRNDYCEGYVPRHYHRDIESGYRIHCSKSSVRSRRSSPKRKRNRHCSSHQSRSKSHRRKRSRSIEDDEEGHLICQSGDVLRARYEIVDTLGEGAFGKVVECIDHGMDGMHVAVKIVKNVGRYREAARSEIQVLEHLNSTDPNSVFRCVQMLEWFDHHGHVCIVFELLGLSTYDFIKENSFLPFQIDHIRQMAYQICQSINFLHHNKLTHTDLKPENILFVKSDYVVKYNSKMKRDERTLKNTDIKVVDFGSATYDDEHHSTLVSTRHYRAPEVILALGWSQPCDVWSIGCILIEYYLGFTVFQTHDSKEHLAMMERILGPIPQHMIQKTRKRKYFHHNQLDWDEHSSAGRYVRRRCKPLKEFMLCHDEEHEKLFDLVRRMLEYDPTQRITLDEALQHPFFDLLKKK
Chain of Ubiquitin carboxyl-terminal hydrolase 1 (Homo sapiens) (O94782 whole entry, looked up): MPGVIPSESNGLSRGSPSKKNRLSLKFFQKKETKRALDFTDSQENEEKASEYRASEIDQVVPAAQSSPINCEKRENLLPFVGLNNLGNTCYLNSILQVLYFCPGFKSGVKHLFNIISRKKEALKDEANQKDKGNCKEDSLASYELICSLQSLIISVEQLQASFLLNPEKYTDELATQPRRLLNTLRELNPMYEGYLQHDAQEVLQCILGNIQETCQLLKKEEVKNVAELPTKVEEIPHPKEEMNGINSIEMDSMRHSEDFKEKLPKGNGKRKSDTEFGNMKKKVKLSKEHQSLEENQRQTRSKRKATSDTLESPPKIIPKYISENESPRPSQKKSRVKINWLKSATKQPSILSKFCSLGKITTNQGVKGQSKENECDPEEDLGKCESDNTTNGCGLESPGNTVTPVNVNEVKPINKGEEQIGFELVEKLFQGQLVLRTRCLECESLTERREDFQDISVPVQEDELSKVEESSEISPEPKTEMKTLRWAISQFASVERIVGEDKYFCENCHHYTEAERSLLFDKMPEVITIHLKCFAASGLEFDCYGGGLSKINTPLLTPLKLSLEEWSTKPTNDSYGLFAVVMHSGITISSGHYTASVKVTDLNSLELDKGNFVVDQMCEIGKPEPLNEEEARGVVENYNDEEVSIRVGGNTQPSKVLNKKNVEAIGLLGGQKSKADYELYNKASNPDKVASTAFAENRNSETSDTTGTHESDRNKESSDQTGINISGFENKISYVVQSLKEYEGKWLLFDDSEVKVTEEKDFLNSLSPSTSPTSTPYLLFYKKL
Chain of 3',5'-cyclic-AMP phosphodiesterase 4B (Homo sapiens) (Q07343 whole entry, looked up): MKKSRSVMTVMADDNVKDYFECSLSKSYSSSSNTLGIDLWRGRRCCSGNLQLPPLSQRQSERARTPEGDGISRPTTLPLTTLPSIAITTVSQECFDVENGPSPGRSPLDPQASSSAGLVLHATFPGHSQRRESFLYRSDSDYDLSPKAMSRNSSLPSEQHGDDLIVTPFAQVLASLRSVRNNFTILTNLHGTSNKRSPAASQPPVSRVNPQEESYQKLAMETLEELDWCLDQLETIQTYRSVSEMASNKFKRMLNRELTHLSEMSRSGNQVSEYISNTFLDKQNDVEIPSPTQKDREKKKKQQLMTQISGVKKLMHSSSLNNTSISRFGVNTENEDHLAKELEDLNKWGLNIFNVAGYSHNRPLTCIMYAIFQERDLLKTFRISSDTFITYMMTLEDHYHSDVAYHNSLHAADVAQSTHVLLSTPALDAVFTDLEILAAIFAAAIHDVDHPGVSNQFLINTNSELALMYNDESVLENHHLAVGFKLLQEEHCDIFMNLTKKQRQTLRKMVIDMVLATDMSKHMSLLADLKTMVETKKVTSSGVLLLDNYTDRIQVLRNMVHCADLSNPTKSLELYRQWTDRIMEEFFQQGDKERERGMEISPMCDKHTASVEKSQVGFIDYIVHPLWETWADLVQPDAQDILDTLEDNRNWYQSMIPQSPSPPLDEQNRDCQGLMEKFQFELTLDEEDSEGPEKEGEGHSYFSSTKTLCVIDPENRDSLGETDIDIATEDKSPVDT
Chain of Cytochrome P450 2C9 (Homo sapiens) (P11712 whole entry, looked up): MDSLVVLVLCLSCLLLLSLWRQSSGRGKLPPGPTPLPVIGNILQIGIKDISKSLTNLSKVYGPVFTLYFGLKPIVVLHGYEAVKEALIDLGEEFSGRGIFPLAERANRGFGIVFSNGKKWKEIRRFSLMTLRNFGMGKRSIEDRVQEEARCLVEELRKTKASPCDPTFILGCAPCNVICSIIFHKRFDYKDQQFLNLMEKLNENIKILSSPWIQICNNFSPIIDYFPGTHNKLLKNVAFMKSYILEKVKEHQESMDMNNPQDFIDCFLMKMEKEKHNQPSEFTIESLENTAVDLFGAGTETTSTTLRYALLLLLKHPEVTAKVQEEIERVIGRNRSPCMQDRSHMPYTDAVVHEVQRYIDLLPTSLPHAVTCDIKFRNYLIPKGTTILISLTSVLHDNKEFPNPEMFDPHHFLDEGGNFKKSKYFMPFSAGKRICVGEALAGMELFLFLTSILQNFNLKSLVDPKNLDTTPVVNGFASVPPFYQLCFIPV

Consider `O=c1c(-c2cc(F)cc(F)c2)nc2cncnc2n1C1CC1`, for which the Potency is > 11.4 µM in test [1], 1.26 µM (active) in [3], > 9.22 µM in [6] and > 46 µM in [7]. Moreover, the activity change, negative = inhibition was -12% in [2] and 2.52% in test [4]. Besides, the activity, negative = inhibition in test [5] was -11.9%. Moreover, the Potency entry in test [8], in test [9], in test [10], in [11], in [12] and in [13] was “inactive” throughout. Also, the Potency entry in [14] and in test [15] was “inactive” throughout. For the same molecule, the outcome in test [16] was inactive.
Consider `Cn1c(=O)c(-c2ccccc2)nc2cnc(Nc3ccccc3)nc21`, for which the Potency in test [1] is > 11.4 µM; in test [3] it was 15.8 µM (active); in test [6] it was > 9.22 µM; in test [7], > 46 µM. Moreover, the activity change, negative = inhibition in test [2] is 6.58%; in test [4] it was -7.03%. For the same molecule, the activity, negative = inhibition in test [5] was 8.87%. The Potency result in [8], in [12], in test [13], in [14] and in test [15] was “inactive” each time. In test [16], the result was inactive.
`COc1cccc(Cn2c(=O)c(-c3cn(C)c4ccccc34)nc3cncnc32)c1`: the Potency in [1] is > 11.4 µM; in test [3] it was 1 µM (active); in [6], > 9.22 µM; in [7], > 46 µM. In addition, the activity change, negative = inhibition in test [2] is 2.97%; in test [4], -0.984%. Besides, the activity, negative = inhibition in test [5] is -0.403%. The Potency entry in [8], in test [9], in test [11], in test [12], in [13] and in test [14] was “inactive” in each case. Also, the Potency entry in test [15] was “inactive”. Also, the outcome in test [16] was inactive.
For the molecule `COc1ccc(CNc2cc(-c3cccnc3)ncn2)c(OC)c1`, the Potency in test [1] was > 11.4 µM; in test [3], 1.26 µM (active); in [6], > 46 µM; in [7], > 46 µM; in [17] it was 1.58 µM (active); in test [12] it was 8.91 µM (active). The Potency in test [13] was 8.91 µM (active); in test [14], 10 µM (active). Also, the activity change, negative = inhibition in test [2] was -14.6%; in [4] it was 10.5%. Further, the activity, negative = inhibition in test [5] was 2.95%. The Potency entry in test [8], in test [9], in [11] and in [15] was “inactive” in each case. Also, in test [16], the result was inactive.
As for `N#Cc1cccc(-c2cncnc2NCc2ccccc2)c1`, the Potency is > 11.4 µM in test [1]; 5.01 µM (active) in [3]; > 46 µM in test [6]; > 46 µM in [7]; 1.26 µM (active) in test [17]; 7.94 µM (active) in [18]. Also, the activity change, negative = inhibition in [2] was 1.22%; in [4], 2.64%. Moreover, in test [5], the activity, negative = inhibition was -1.62%. Further, the Potency result in test [8], in test [9], in test [11], in [12], in test [13] and in test [14] was “inactive” in each case. In addition, the Potency entry in test [15] is “inactive”. The outcome in test [16] was inactive.
On to `Cc1nc2cncnc2n(Cc2ccc(F)cc2)c1=O`, for which the Potency is > 11.4 µM in [1], 10 µM (active) in test [3], > 9.22 µM in [6] and > 46 µM in test [7]. In addition, the activity change, negative = inhibition was -6.19% in test [2] and 9.35% in test [4]. Moreover, the activity, negative = inhibition in test [5] is -9.93%. Further, the Potency entry in test [8], in [9], in test [11], in test [12], in test [13] and in test [14] was “inactive” throughout. The Potency entry in test [15] is “inactive”. For the same molecule, the result in test [16] was inactive.
